A short description of experiment [1]: ATG_TCF_b_cat_CIS: Attagene CIS-FACTORIAL HepG2 Assay for human T-Cell-Factor with beta-catenin (TCF/b-cat) (AID 2282965). The settings on record: HepG2 TCF/beta-catenin cis-reporter transcription, actives raise or lower the signal. In outline:
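HepG2 cells transiently transfected with cis-promoter-driven multiplexed reporter units; reporter mRNA measured 24 h after dosing by RT-PCR, FAM labelling, HpaI digestion and capillary electrophoresis. Bidirectional fitting relative to DMSO baseline.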

Experiment [2] is described as follows: ATG_TAL_CIS: Attagene CIS-FACTORIAL HepG2 Assay for human TAL Basal Promoter (AID 2282966).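 Also: background control endpoint measuring basal TAL promoter reporter mRNA not a specific factor.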 The settings on record: HepG2 Attagene cis-factorial TAL promoter reporter; actives raise or lower the signal. In outline:
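Fluorescence of labelled reporter cDNA fragments, resolved by capillary electrophoresis, gave the readout. Human HepG2 liver cells carried transiently transfected cis-element reporter units and were treated for 24 hours; activity was fitted bidirectionally against DMSO.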

A short description of experiment [3]: ATG_TGFb_CIS: Attagene CIS-FACTORIAL HepG2 Assay for human Transforming Growth Factor (TGF) (AID 2282967). As to conditions: HepG2 Attagene CIS TGFb reporter, mRNA transcription; actives raise or lower the signal. The method in brief:
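Cells were dosed for 24 hours, after which total RNA was reverse-transcribed and reporter sequences amplified, labeled and sized by capillary electrophoresis. Activity was fitted in both directions against DMSO.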

Experiment [4] can be described thus: ATG_VDRE_CIS: Attagene CIS-FACTORIAL HepG2 Assay for human Vitamin D Receptor Element (VDRE) (AID 2282968). As to conditions: HepG2 VDRE cis-reporter transcription, actives raise or lower the signal. The method in brief:
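Transiently transfected HepG2 cells carrying cis-regulated reporter transcription units were exposed for 24 h. Reporter mRNA was measured by RT-PCR with fluorescent labelling and capillary electrophoresis, and fitted in both directions against DMSO.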

The target of experiment [5] is Nuclear receptor subfamily 1 group I member 3 (Homo sapiens) (UniProt Q14994). Briefly: ATG_CAR_TRANS: Attagene TRANS-FACTORIAL HepG2 Assay for human Constitutive Androstane Receptor (CAR) (AID 2282969; active = hit-call score of the fitted dose curve at least 0.9, where 1 is the maximum;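 also: activators raise reporter mRNA above DMSO so AC50 marks induction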). As to conditions: HepG2 Attagene TRANS-FACTORIAL CAR reporter. In outline:
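HepG2 cells transiently transfected with GAL4-UAS reporter units; TRANS format reads activity of exogenous chimeric NR-Gal4 protein. After 24 h dosing, reporter mRNA quantified by RT-PCR, 6-FAM labelling and capillary electrophoresis; gain of signal fitted against DMSO.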

Experiment [6] deals with Estrogen receptor (Homo sapiens) (UniProt P03372). The experiment in a line: ATG_ERa_TRANS: Attagene TRANS-FACTORIAL HepG2 Assay for human Estrogen Receptor alpha (ERa) (AID 2282970; active = hit-call score of the fitted dose curve at least 0.9, where 1 is the maximum). The settings on record: HepG2 Attagene TRANS ERa GAL4 reporter, mRNA. The method in brief: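 Human liver HepG2, transient transfection of multiple GAL4-UAS reporter units; TRANS format (exogenous NR-Gal4 chimera). 24 h dosing. Readout: reporter mRNA, RT-PCR, 6-FAM primer extension, HpaI digest, capillary electrophoresis. Positive direction vs DMSO.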
Sequence of Estrogen receptor (Homo sapiens) (P03372 whole entry, looked up, the tested form may be a part): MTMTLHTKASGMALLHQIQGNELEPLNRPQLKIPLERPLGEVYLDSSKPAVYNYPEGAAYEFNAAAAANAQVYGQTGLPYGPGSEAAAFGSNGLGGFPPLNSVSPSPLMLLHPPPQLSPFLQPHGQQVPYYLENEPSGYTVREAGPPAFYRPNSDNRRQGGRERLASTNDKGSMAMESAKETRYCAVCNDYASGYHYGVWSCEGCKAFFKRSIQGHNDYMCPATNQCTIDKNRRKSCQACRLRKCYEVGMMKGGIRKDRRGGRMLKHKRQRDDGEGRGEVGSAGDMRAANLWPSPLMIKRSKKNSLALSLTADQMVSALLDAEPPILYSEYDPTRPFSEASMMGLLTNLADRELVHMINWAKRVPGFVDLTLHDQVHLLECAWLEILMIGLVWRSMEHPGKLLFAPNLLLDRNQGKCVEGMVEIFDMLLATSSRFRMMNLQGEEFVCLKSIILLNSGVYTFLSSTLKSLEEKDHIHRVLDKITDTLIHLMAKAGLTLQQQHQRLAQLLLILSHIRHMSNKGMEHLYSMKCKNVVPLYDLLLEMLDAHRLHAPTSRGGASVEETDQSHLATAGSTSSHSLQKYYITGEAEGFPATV

Experiment [7] has as its target X-box-binding protein 1 (Homo sapiens) (UniProt P17861). Briefly: ATG_Xbp1_CIS: Attagene CIS-FACTORIAL HepG2 Assay for human X-box Binding Protein 1 (XBP1) (AID 2282972). As to conditions: HepG2 XBP1 cis-element reporter, Attagene multiplex; actives raise or lower the signal. In outline: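 HepG2 cells transiently transfected with multiple cis-element reporter units report endogenous TF activity; 24 h exposure, then reporter mRNA measured by RT-PCR, 6-FAM labelling, HpaI digestion and capillary electrophoresis. Bidirectional fitting versus DMSO.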

Experiment [8] can be described thus: ATG_M_19_TRANS: Attagene TRANS-FACTORIAL HepG2 Assay for M19 Transcription Factor (Internal Marker) (AID 2282974; active = hit-call score of the fitted dose curve at least 0.9, where 1 is the maximum). As to conditions: HepG2 Attagene TRANS-FACTORIAL M19 internal marker reporter. The method in brief:
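Transfected HepG2 (GAL4-UAS MRTUs), 24 h compound, TriZol RNA, DNase-treated RT, reporter PCR, FAM label, HpaI digest, CE fluorescence; gain vs DMSO.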

The target in experiment [9] is Steroid hormone receptor ERR1 (Homo sapiens) (UniProt P11474). Briefly: ATG_ERRa_TRANS: Attagene TRANS-FACTORIAL HepG2 Assay for human Estrogen-Related Receptor alpha (ERRa) (AID 2282971; active = hit-call score of the fitted dose curve at least 0.9, where 1 is the maximum). The settings on record: HepG2 Attagene TRANS reporter, ERRa transactivation. In outline:
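Reporter transcript induction was quantified by RT-PCR and capillary electrophoresis of FAM-labelled, HpaI-cut products after 24 h treatment of HepG2 cells carrying transiently transfected GAL4-UAS reporter units and an exogenous ERRa-Gal4 fusion; activity scored as increase over DMSO.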

A short description of experiment [10]: ATG_GAL4_TRANS: Attagene TRANS-FACTORIAL HepG2 Assay for GAL4 (Internal Marker) (AID 2282976; active = hit-call score of the fitted dose curve at least 0.9, where 1 is the maximum). As to conditions: HepG2 Attagene TRANS GAL4 internal marker reporter. In outline: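 First, HepG2 cells were transfected with reporter units under GAL4-UAS control. Next, they were treated with chemical for 24 h. Finally, RNA was reverse-transcribed, PCR-amplified, FAM-labelled and resolved by capillary electrophoresis, with induction scored against DMSO.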

Where “and” joins values, the source holds several entries; their conditions need not be identical. Identical values can stand only once. Inconclusive results are not listed. A structure can be active in one record and inactive in another. Calls of active or inactive are those of the source. The calls were made as follows, unless noted: active = hit-call score of the fitted dose curve at least 0.9, where 1 is the maximum; inactive = score below 0.9.

Sequence of Nuclear receptor subfamily 1 group I member 3 (Homo sapiens) (Q14994 whole entry, looked up, the tested form may be a part): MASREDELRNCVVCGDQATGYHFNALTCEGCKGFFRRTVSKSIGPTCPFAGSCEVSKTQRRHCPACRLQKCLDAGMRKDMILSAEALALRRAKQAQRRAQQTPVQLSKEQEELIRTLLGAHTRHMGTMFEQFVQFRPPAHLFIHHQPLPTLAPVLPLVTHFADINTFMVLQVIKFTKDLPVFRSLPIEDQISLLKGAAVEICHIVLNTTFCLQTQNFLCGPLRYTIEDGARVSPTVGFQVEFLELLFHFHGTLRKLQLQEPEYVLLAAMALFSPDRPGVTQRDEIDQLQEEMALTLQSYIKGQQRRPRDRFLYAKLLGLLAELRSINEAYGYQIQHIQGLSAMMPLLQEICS
Sequence of Steroid hormone receptor ERR1 (Homo sapiens) (P11474 whole entry, looked up, the tested form may be a part): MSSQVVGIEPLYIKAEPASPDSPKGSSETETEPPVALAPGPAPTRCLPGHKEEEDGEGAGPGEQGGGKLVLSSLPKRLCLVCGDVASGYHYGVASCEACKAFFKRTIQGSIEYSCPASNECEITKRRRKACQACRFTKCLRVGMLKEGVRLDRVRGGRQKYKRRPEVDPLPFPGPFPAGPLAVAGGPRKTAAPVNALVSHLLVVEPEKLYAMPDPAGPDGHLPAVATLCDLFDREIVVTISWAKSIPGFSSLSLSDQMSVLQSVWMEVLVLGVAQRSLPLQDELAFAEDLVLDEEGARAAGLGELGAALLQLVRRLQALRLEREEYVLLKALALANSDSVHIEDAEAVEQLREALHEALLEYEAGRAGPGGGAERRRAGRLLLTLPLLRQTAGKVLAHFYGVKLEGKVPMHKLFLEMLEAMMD
Sequence of X-box-binding protein 1 (Homo sapiens) (P17861 whole entry, looked up): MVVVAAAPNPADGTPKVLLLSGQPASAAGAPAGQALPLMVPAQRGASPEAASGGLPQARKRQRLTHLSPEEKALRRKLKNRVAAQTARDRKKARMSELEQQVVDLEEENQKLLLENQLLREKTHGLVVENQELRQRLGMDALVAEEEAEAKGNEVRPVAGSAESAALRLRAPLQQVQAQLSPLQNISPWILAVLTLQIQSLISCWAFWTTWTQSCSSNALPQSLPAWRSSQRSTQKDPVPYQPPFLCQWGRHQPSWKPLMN

On to `CCC(C)(C)C1CCC(OC)CC1` (configuration not stated), for which the call in [1], in experiment [2], in [3], in experiment [4], in experiment [5] and in experiment [7] was inactive. In addition, the molecule was classed as inactive in experiment [8]. Besides, in experiment [6], the AC50 was 58.7 µM (active).
As for `CCCCOCCOCCOCCO`, the call in experiment [1], in experiment [2], in experiment [3], in [4], in experiment [5] and in [6] was inactive. Moreover, the result in [9], in experiment [7], in experiment [8] and in experiment [10] was inactive.
In the case of `CC(=O)OCC=C(C)CCC=C(C)CCC=C(C)C`, the AC50 in experiment [1] is 148 µM (active); in [2], 100 µM (active); in experiment [6], 9.02 µM (active); in experiment [7] it was 151 µM (active). Besides, the call in [3], in experiment [4], in experiment [5] and in [9] was inactive.
As for `CN(C)CCC=C1c2ccccc2CCc2ccccc21`, the AC50 was 22.1 µM (active) in [1], 23.7 µM (active) in experiment [4] and 40 µM (active) in experiment [7]. The outcome in [2], in [3], in experiment [5], in experiment [6] and in experiment [8] was inactive.
Regarding `CC(C)N1C(=O)c2ccccc2C1=O`, the result in experiment [1], in [2], in [3], in experiment [4], in experiment [5] and in experiment [7] was inactive. For the same molecule, the AC50 in experiment [6] was 42.8 µM (active).
As for `O=C(O)c1cc2ccccc2cc1O`, the outcome in [1], in experiment [2], in experiment [3], in experiment [4], in [5] and in experiment [6] was inactive. Moreover, the molecule was classed as inactive in [9] and in [7].
With `CC(=O)CCC=C(C)CCC=C(C)C`, the molecule was called inactive in [1], in experiment [2], in experiment [3], in [5], in [6] and in [7]. The AC50 in [4] was 7.02 µM (active).
Regarding `CCOC(=O)COC(=O)c1ccccc1C(=O)OCC`, the result in [1], in [2], in [3], in [4], in [5] and in experiment [6] was inactive. In [7], the result was inactive.
On to `C=C1CC[C@H]2O[C@]2(C)CC[C@@H]2[C@@H]1CC2(C)C`, for which the outcome in experiment [1], in experiment [2], in experiment [3], in [4], in experiment [5] and in [6] was inactive. Also, in experiment [7], the result was inactive.
For the molecule `CC1=C(C=O)C(C)(C)CCC1`, the outcome in [1], in experiment [2], in [3], in [4], in experiment [5] and in experiment [6] was inactive. The result in [7] was inactive.
For `CCCCC1CCCCC(=O)O1` (configuration not stated), the outcome in experiment [1], in experiment [2], in [3], in experiment [4], in experiment [5] and in experiment [6] was inactive. Also, the call in experiment [7] and in experiment [8] was inactive.
As to `Brc1cc(Br)cc(Br)c1`, the molecule was called inactive in experiment [1], in experiment [2], in experiment [5], in experiment [6], in experiment [9] and in experiment [7]. Further, the AC50 was 100 µM (active) in [3] and 65 µM (active) in [4].
Take `COc1ccc(C(C)=O)cc1`: the call in experiment [1], in experiment [2], in experiment [3], in experiment [4], in experiment [5] and in [6] was inactive. Also, the outcome in experiment [7] and in experiment [8] was inactive.
As to `CC1=CC(C)C(C=O)C(C)C1` (configuration not stated) (tested in a mixture with another compound), the molecule was called inactive in [1], in experiment [2], in [3], in experiment [5], in [6] and in experiment [7]. In addition, the AC50 in experiment [4] is 28.8 µM (active).
On to `c1ccc(OCCOc2ccccc2)cc1`, for which the result in experiment [1], in experiment [2], in [3], in [4], in experiment [5] and in [6] was inactive. In addition, the molecule was classed as inactive in experiment [7] and in experiment [8].
In the case of `CCCCCC#CC(=O)OC`, the outcome in [1], in experiment [2], in [3], in experiment [4], in [5] and in experiment [6] was inactive. Besides, the molecule was classed as inactive in [7] and in experiment [8].
As for `NCCN1CCNCC1`, the outcome in [1], in experiment [2], in experiment [3], in experiment [4], in experiment [5] and in experiment [6] was inactive. Besides, the call in experiment [7] and in experiment [8] was inactive.
As to `CCCCCCCC(=O)N(C)C`, the outcome in [1], in [2], in experiment [3], in experiment [4], in experiment [5] and in experiment [6] was inactive. Moreover, the molecule was classed as inactive in [9], in experiment [7], in experiment [8] and in [10].
Consider `CCCCOCCOC(=O)c1ccccc1C(=O)OCCOCCCC`, for which the result in experiment [1], in experiment [2], in experiment [3], in [5], in experiment [6] and in [7] was inactive. Also, the AC50 in experiment [4] is 11 µM (active).
Take `[O-]/[N+](=N\O)c1ccccc1`: the molecule was called inactive in experiment [1], in experiment [2], in [3], in experiment [4], in [5] and in experiment [9]. Moreover, the call in experiment [7] was inactive. The AC50 in experiment [6] is 42.3 µM (active).
Turning to `CC(C)N(c1ccccc1)C(C)C`, the call in experiment [1], in [2], in [3], in experiment [4], in experiment [5] and in [6] was inactive. Further, in [7], the result was inactive.
As for `CCC=C(C)C=O`, the molecule was called inactive in experiment [1], in experiment [2], in [4], in [5], in [9] and in [7]. In addition, the molecule was called inactive in experiment [8] and in experiment [10]. For the same molecule, the results for the AC50 in experiment [3] and in experiment [6] were 0.643 µM (active) and 15.3 µM (active), respectively.
Regarding `C=C1CC/C=C(\C)CC[C@@H]2[C@@H]1CC2(C)C`, the call in [1], in experiment [2], in [3], in experiment [4], in experiment [5] and in experiment [9] was inactive. Moreover, the molecule was called inactive in experiment [7] and in [10]. The AC50 in [6] is 14.3 µM (active).
For the molecule `C[C@H](CCC(=O)O)[C@H]1CC[C@H]2[C@@H]3CC[C@@H]4C[C@H](O)CC[C@]4(C)[C@H]3CC[C@]12C`, the AC50 is 35.1 µM (active) in experiment [1], 43 µM (active) in experiment [3], 17.7 µM (active) in experiment [4] and 26.3 µM (active) in [6]. The molecule was classed as inactive in experiment [2], in [5] and in experiment [7].
`COc1ccc(N)c(C)c1`: the AC50 in experiment [1] was 169 µM (active); in experiment [4], 100 µM (active); in [6], 56.5 µM (active). Moreover, the outcome in experiment [2], in experiment [3], in experiment [5], in [7] and in experiment [8] was inactive.
On to `Cc1ccc(C(C)(C)O)cc1`, for which the molecule was classed as inactive in [1], in experiment [2], in experiment [3], in experiment [4], in experiment [5] and in [6]. Also, the result in experiment [7] was inactive.
For the molecule `C[C@]12CC[C@@H]3c4ccc(O)cc4CC[C@H]3[C@@H]1CC[C@@H]2O`, the call in experiment [1], in experiment [2], in experiment [3], in [4], in experiment [5] and in [9] was inactive. Besides, the call in experiment [7], in experiment [8] and in experiment [10] was inactive. The AC50 in [4] is 8.99 µM (active) and 4.21 µM (active).
`CCCCOCC(C)OCC(C)O` (configuration not stated): the result in experiment [1], in [2], in experiment [3], in [4], in experiment [5] and in experiment [6] was inactive. In addition, the call in experiment [7] and in experiment [8] was inactive.
As for `CCCCCCCCCCCCN1CCOCC1`, the molecule was called inactive in experiment [1], in experiment [2], in experiment [3], in [5], in experiment [6] and in [9]. Moreover, in experiment [10], the molecule was called inactive. The results for the AC50 in [4] and in experiment [7] were 60.6 µM (active) and 46.9 µM (active), respectively.

(Values after PubChem BioAssay (EPA / NIEHS).)
